In PubChem BioAssay AID2012 (Sanford-Burnham Center for Chemical Genomics, 2009) one finds inhibition data, which are given here for 50 compounds.

The target in the experiment is Eukaryotic translation initiation factor 4H (Homo sapiens) (UniProt Q15056). Kind of experiment: human eIF4H binding inhibitors, primary screen, translation initiation inhibitor project, biochemical, uHTS, fluorescence polarization (AID 2012).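 Also: calls also rest on retests at 20 µM and on dose response follow-up.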 The note with it: eIF4H fluorescence polarization binding assay, stronger effect = higher value.

Structures are written as SMILES. Hit rate of the full screen: of about 290,000 compounds, about 2,700 (0.93%) were called active. No rule for the calls is given here. The list comes from a sample in which actives are over-represented; it also holds similar structures and randomly drawn compounds.

As to `O=C(N/N=C/c1c(O)n(Cc2ccccc2)c(=O)[nH]c1=O)c1ccccc1`, the inhibition runs as follows: (at 35 µM) 74.3% (active); (confirmation average, at 20 µM) 67.6%.

`O=c1c2ccccc2nc(/C=C/c2ccc(F)cc2)n1-c1ccccc1O`: the inhibition (at 35 µM) is 18.9% (inactive).

`COc1ccc(N2C(=O)/C(=C/c3ccco3)C(=O)NC2=S)cc1`: the inhibition (at 35 µM) was 74.6% (active) and the inhibition (confirmation average, at 20 µM) turned out to be 76.5%.

Take `O=[N+]([O-])c1cnc2ccc3ccccc3c2c1`: the inhibition (at 35 µM) is 1.5% (inactive).

As for `CCCCn1c(O)c(C(CC)=NCc2ccco2)c(=O)[nH]c1=O`, where the note is “at 35 µM”, the inhibition is 9.5% (inactive).

On to `CC(=O)Nc1ccc(C(=O)C(Cc2ccccc2)N(C)C)cc1` (centres undefined), for which, where the note is “at 35 µM”, the inhibition was -9.3% (inactive).

On to `CC1CCC(N(C)C2CCN(C)CC2)CC1` (centres undefined), for which, for the setting “at 35 µM”, the inhibition was -3.9% (inactive).

`COc1ccc(CN2C(=O)NC(=O)/C(=C\c3ccc(OC)c(OC)c3OC)C2=O)cc1`: the inhibition was 9% (active) (at 35 µM) and 60.4% (confirmation average, at 20 µM).

`CC(=NCC1CCCO1)c1c(O)n(-c2ccccc2)c(=O)[nH]c1=O` (centres undefined): the inhibition (at 35 µM) is -5.3% (inactive).

Consider `CC1(C)Cc2c(C#N)c(N3CCNCC3)nc(-c3ccco3)c2CS1`, for which the inhibition by setting is: (at 35 µM) 84.6% (active); (confirmation average, at 20 µM) 77.5%.

In the case of `Oc1cc2c(cc1CN1CCN(c3ccccc3)CC1)OCO2`, where the note is “at 35 µM”, the inhibition is -8.2% (inactive).

As to `COc1cccc(N2C(=O)NC(=O)/C(=C\c3ccc([N+](=O)[O-])s3)C2=O)c1`, the inhibition (at 35 µM) is 73.8% (active) and the inhibition (confirmation average, at 20 µM) turned out to be 101%.

`CN(c1ccccc1)c1ccc([N+](=O)[O-])c2nonc12`: the inhibition (at 35 µM) was 9.8% (inactive).

In the case of `CCCCn1c(=O)c(C(=O)Nc2ccccc2Cl)c(O)c2ccccc21`, the inhibition (at 35 µM) is -6% (inactive).

As for `CCC(=NCc1ccco1)c1c(O)n(Cc2ccccc2)c(=O)[nH]c1=O`, the inhibition runs as follows: (at 35 µM) 67.3% (active); (confirmation average, at 20 µM) 73.8%.

For the compound `Cc1ccc(C2CN(C)CC2C(=O)c2ccc(F)cc2)cc1` (centres undefined), where the note is “at 35 µM”, the inhibition was -1.4% (inactive).

Turning to `O=c1[nH]c(=O)n(CCc2ccccc2)c(O)c1/C=N/N1CCOCC1`, the inhibition (at 35 µM) was 3.3% (inactive).

Consider `O=C(O)COc1ccccc1/C=C1\C(=O)NC(=O)N(CCC2=CCCCC2)C1=O`, for which the inhibition (at 35 µM) is 94% (active).

On to `CCN1C(=O)C(=Cc2c(C)n(CC(=O)NCC3CCCO3)c3ccccc23)C(=O)N(CC)C1=S` (centres undefined), for which the inhibition (at 35 µM) was 48.5% (inactive).

Regarding `COc1ccc(N=Cc2c(O)n(C)c(=O)[nH]c2=O)cc1`, the inhibition (at 35 µM) was 35.4% (inactive).

As for `O=C1NC(=O)N(Cc2ccco2)C(=O)/C1=C\c1cccn1CCOc1ccccc1`, the inhibition (at 35 µM) was 49.4% (inactive).

`CN(C)c1ccc(/C=C2\CC3C4CC=C5CC(O)CCC5(C)C4CCC3(C)C2=O)cc1` (centres undefined): the inhibition is 3.9% (active) (at 35 µM) and 87.3% (confirmation average, at 20 µM).

With `O=c1[nH]c(=O)n(Cc2ccccc2)c(O)c1/C=N/Nc1c(F)c(F)c(F)c(F)c1F`, the inhibition (at 35 µM) is 92.3% (active).

As for `Cc1cccc(N2C(=O)NC(=O)/C(=C\c3cnn(-c4ccccc4)c3)C2=O)c1`, under “at 35 µM”, the inhibition is -2.6% (inactive).

For the compound `CN1CCC(OC(=O)c2cccc(F)c2)CC1`, the inhibition (at 35 µM) is -5.1% (inactive).

Consider `Cc1cccc(NC(=O)N2CC3CC(C2)c2cccc(=O)n2C3)c1` (centres undefined), for which, under “at 35 µM”, the inhibition is -1.5% (inactive).

For the compound `O=C1NC(=O)N(c2ccccc2)C(=O)/C1=C/c1ccc([N+](=O)[O-])s1`, the inhibition is, setting by setting: (at 35 µM) 70.5% (inactive); (confirmation average, at 20 µM) 22.6%.

Consider `Cc1cc(/C=C2/C(=O)NC(=O)N(Cc3ccco3)C2=O)c(C)n1-c1ccc(C(=O)O)cc1`, for which the inhibition reads like this: (at 35 µM) 84% (inactive); (confirmation average, at 20 µM) 42.8%.

Turning to `c1ccc(CCNC2CCCCCC2)cc1`, the inhibition (at 35 µM) was 11% (inactive).

Consider `CCN(CC)C(=O)c1ccc(NC(=O)c2sccc2-c2ccccc2)cc1`, for which the inhibition (at 35 µM) is -5.8% (inactive).

Take `CN(C)S(=O)(=O)c1cc(C(=O)N2CCC(C(=O)O)(c3ccccc3)CC2)ccc1Cl`: the inhibition (at 35 µM) is -1.5% (inactive).

As for `COc1ccc(CNCCc2ccc3c(c2)OCO3)c(OC)c1OC`, the inhibition (at 35 µM) was 18.8% (inactive).

For the compound `CN(C)C(=O)Oc1ccc2c(c1)O/C(=C\c1ccccc1)C2=O`, under “at 35 µM”, the inhibition is -7% (inactive).

Take `CCCCC(=O)N/N=C/c1c(O)n(-c2ccccc2)c(=O)[nH]c1=O`: the inhibition (at 35 µM) is 12.9% (inactive).

Consider `COc1ccc2[nH]c3c(c2c1)CCN[C@H]3C`, for which the inhibition (at 35 µM) was -4.1% (inactive).

On to `COc1ccc(CNCCc2c[nH]c3ccccc23)cc1OC`, for which the inhibition (at 35 µM) was -0.9% (inactive).

Regarding `COc1cccc(C(=O)N2C[C@H]3C[C@@H](C2)c2cccc(=O)n2C3)c1`, where the note is “at 35 µM”, the inhibition was 18.7% (inactive).

Take `O=C(N/N=C/c1c(O)n(C2CC2)c(=S)[nH]c1=O)c1ccccc1`: the inhibition (at 35 µM) is 10.1% (inactive).

For `C=CCN1C(=O)NC(=O)/C(=C/c2ccc(OCC(=O)Nc3ccc(C)cc3)cc2)C1=O`, the inhibition (at 35 µM) was -6.2% (inactive).

For `CCCCC(=O)N/N=C/c1c(O)n(CCC2=CCCCC2)c(=O)[nH]c1=O`, for the setting “at 35 µM”, the inhibition was 26.1% (inactive).

Consider `COc1cccc(OC)c1C(=O)NC(=S)N1C[C@H]2C[C@H](C1)c1cccc(=O)n1C2`, for which, for the setting “at 35 µM”, the inhibition was -6.5% (inactive).

For the compound `CC(=O)c1c(O)n(C2CCCCCC2)c(=O)[nH]c1=O`, the inhibition (at 35 µM) is 82% (active).

Consider `Cc1nc2ccccc2c(=O)n1-c1ccc(Cl)cc1Cl`, for which, for the setting “at 35 µM”, the inhibition was 1.9% (inactive).

Regarding `CCC(=NCCc1ccccc1)c1c(O)n(C2CCCCC2)c(=O)[nH]c1=O`, for the setting “at 35 µM”, the inhibition was -8% (inactive).

With `O=c1[nH]c(=O)n(CCc2ccc(F)cc2)c(O)c1/C=N/N1CCCCC1`, the inhibition (at 35 µM) was -3.1% (inactive).

`Cc1ccc(S(=O)(=O)N(C)c2ccc(C(=O)NCC3(N(C)C)CCCCC3)cc2)cc1`: the inhibition (at 35 µM) is 0.5% (inactive).

For the compound `CC/C(=N\NC(=O)c1ccccc1O)c1c(O)n(Cc2ccccc2)c(=O)[nH]c1=O`, the inhibition (at 35 µM) is 43.2% (inactive).

Regarding `CCN1CCN(Cc2cc(OC)c3c(c2)OCO3)CC1`, the inhibition (at 35 µM) is 10.2% (inactive).

As to `O=C1NC(=O)N(CCc2ccc(F)cc2)C(=O)/C1=C/C=C/c1ccccc1`, the inhibition (at 35 µM) was 4.2% (inactive).

`O=C(Cc1ccc(Cl)cc1)NCCN1CCN(C(=O)Cc2ccc(Cl)cc2)CC1`: the inhibition (at 35 µM) is -0.4% (inactive).
